# Compound activity (PubChem)
# Only some compounds are listed: those with a hit (about 2.8% of all), similar ones and a draw of the others.
# ATXN2 expr inh – Primary qHTS for Inhibitors of ATXN expression; Potency, µM (titrated, usually from 57 µM), for inactives: at the highest dose activity change, negative = inhibition, hits mostly inhibitors; HEK-293 ATXN2-luciferase reporter, luminescence, 24 h; AID 1745845, 2022; hit rate 0.72% among 360,000; also: potency is read from the fitted curve at half-maximal effect; % is scaled to controls: 0 for no effect and ±100 for the full control effect; nearly all actives have a fitted effect of over 55% in size
#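 ATXN2-luciferase reporter cells (luciferase flanked by upstream and downstream ATXN2 gene portions) were treated 24 h at 37 °C with compounds at up to 57 uM. SteadyGlo luminescence gave expression; GF-AFC fluorescence gave viability.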
# HepG2 tox – qHTS for Inhibitors of TGF-b: Cytotox Counterscreen; HepG2 CAGA-GFP viability, ATP luminescence, 18 h; Potency, µM (series often up to 46.1 µM), without a hit: at the top dose activity change, negative = cytotoxicity, most hits filed as cytotoxic; hit rate 0.76% among 410,000; also: potency is read from the fitted curve at half-maximal effect
#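 CellTiter-Glo luminescence gave cytotoxicity after 18 hours at 37 degrees C. The cells were HepG2 CAGA-GFP in 1% FBS DMEM, stimulated with 500 pg/mL TGF-beta after compound addition. %Activity was normalised to no-cell wells (complete cell-killing) and DMSO (no toxicity), and curves were fitted and classified.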
# S2 tox – Viability Counterscreen for Primary qHTS for Inhibitors of ATXN expression | S2 cells (HEK-293 line with an ATXN2-luciferase reporter) viability, CellTiter-Fluor protease fluorescence, 24 h | Potency, µM (titrated, usually from 56.7 µM), actives largely listed as cytotoxic | hit rate 0.49% among 400,000 | AID 651635, 2014; also: potency is read from the fitted curve at half-maximal effect; nearly all actives have a fitted effect of over 40% in size
# CtBP-E1A blk – qHTS Assay for Inhibitors of the CtBP/E1A Interaction; CtBP / adenovirus E1A interaction (AlphaScreen); AlphaScreen GST-E1A/His-CtBP binding, 1536-well; active compounds read low; activity change, % (no concentration beside the values); hit rate 0.49% among 340,000; in the data active = activity change below about -65%; inconclusive = mostly about -30% to -63%; also: % is scaled to controls: 0 for no effect and ±100 for the full control effect
#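 In 5 uL wells, 23 nL compound meets equimolar GST-E1A and His-CtBP (5X stock 125 nM each) for 2 h, 37 °C. Beads (5X, 50 ug/mL) then 1 h, 37 °C, dark.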
# Six1-Eya2 blk – qHTS Assay for Inhibitors of the Six1/Eya2 Interaction | activity change, % (no concentration beside the values) | hit rate 0.56% among 360,000 | Homeobox protein SIX1 (Homo sapiens) + Protein phosphatase EYA2 (Homo sapiens), … | AlphaScreen GST-Six1/His-Eya2 binding, biochemical; active compounds read low | AID 651725, 2012; in the data active = activity change below about -65%; inconclusive = mostly about -30% to -63%; also: % is scaled to controls: 0 for no effect and ±100 for the full control effect
# Target sequence (O00167 whole entry, looked up): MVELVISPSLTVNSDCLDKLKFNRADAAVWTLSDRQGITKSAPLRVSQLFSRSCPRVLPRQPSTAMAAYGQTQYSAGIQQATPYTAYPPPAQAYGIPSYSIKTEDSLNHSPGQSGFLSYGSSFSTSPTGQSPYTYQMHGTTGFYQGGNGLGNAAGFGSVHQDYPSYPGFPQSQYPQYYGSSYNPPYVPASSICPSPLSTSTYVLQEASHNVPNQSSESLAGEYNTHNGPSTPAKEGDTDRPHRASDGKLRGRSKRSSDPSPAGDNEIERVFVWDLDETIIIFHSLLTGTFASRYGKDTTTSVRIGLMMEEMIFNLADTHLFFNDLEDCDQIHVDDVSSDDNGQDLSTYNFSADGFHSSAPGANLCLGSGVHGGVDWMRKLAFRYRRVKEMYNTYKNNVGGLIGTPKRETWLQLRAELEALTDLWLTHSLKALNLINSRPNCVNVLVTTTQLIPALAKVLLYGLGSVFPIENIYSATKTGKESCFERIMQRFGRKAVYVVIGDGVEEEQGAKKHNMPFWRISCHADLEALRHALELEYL
# Target sequence (Q15475 whole entry, looked up): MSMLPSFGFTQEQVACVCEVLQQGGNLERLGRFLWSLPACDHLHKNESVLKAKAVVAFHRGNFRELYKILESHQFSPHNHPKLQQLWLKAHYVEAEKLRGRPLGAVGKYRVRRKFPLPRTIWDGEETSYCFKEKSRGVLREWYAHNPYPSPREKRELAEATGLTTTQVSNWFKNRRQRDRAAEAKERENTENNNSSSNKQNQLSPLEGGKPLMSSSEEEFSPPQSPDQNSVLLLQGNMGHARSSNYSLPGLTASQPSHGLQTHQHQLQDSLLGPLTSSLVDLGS
#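 AlphaScreen luminescence read after one hour at 37 °C in darkness. Pin-transferred compounds met GST-Six1 and His-Eya2 protein (5X stock 250 nM/500 nM) plus glutathione donor and Ni-chelate acceptor beads (5X, 50 ug/mL).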
# TGFb SMAD3 inh – qHTS for Inhibitors of TGF-b. HepG2 CAGA-GFP TGF-b/SMAD3 reporter, GFP fluorescence, 18 h; TGF-beta stimulated, 500 pg/mL final. Potency, µM (titrated, usually from 46.1 µM), without a hit: at the top dose activity, negative = inhibition, most hits filed as inhibitors. hit rate 1.2% among 410,000; also: potency is read from the fitted curve at half-maximal effect; % is scaled to controls: 0 for no effect and ±100 for the full control effect; nearly all actives have a fitted effect of over 65% in size
#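 Using HEPG2 CAGA-GFP reporter cells at 1000 cells/well, we pinned test compounds, stimulated with recombinant TGF-beta (500 pg/mL final) and measured total well GFP after 18 h.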
# The depositor's hits bear a star; i = inactive; ? = inconclusive; . = no result given; ! = not confirmed by another sample; [ ] = remark or other dose. Unless noted, calls follow the shape of the dose curve; as a rule, active = well fitted curve in the direction sought with a large enough effect; inconclusive = small, poorly fitted or top-dose-only effect, or another doubt; inactive = no such curve, though single readings can be large; an effect the other way counts as inactive or inconclusive.
SMILES,ATXN2 expr inh,HepG2 tox,S2 tox,CtBP-E1A blk,Six1-Eya2 blk,TGFb SMAD3 inh
CSc1ccccc1C(=O)C1CCCN(Cc2ccccn2)C1 (stereo unspecified),-1%,-20%,i,-28,-3,-18%
NC(Cc1ccc(Cl)cc1)c1csc(Nc2cnccn2)n1 (stereo unspecified),?,-49%,?,?,-72*,-29%
COC1=C(C)C(=O)c2c(c(COC(N)=O)c3n2C[C@@H]2[C@@H]3N2C)C1=O (stereo partly specified),.,7.1µM*,.,.,.,4.5µM*
CCOC(=O)[C@]12Cc3cc(OC)ccc3[C@H]1N(CCC(=O)OC)C(=O)c1cc(OC)ccc12,?,.,.,-2,1,.
C[C@H]1CNCCc2ccc(Cl)cc21,-16%,.,i,.,.,.
O=P1(Oc2ccccc2)CC=CC(COC(c2ccccc2)(c2ccccc2)c2ccccc2)O1 (stereo unspecified),.,-19%,.,.,.,16µM*
CC(=O)OCC1=C(C(=O)O)N2C(=O)[C@@H](N)[C@H]2SC1,0%[25.6 µM],.,i,.,.,.
CCO[C@H]1O[C@@H]2OC3(C)CC[C@H]4[C@H](C)CC[C@@H]([C@H]1C)[C@@]24OO3,-8%,.,i,.,.,.
CCOC(=O)[C@]12Cc3cc(OC)c(OC)cc3[C@H]1N(Cc1ccccc1)C(=O)c1ccccc12,-20%,-18%,i,-4,-5,-3%
CCOC(=O)[C@]12Cc3cc(OC)ccc3[C@H]1N(C(C)C)C(=O)c1cc(OC)ccc12,?,.,14µM*,0,18,.
CCCCCN1C(=O)c2cc(OC)ccc2[C@@]2(C(=O)OCC)Cc3cc(Cl)ccc3[C@@H]12,7.1µM*,.,8.9µM*,-3,13,.
C=CC[C@@H](CC/C=C/C=C/CC/C=C\[C@@H]1CSC([C@@H]2C[C@@H]2C)=N1)OC,?,-59%,.,6,10,14µM*
O=C1/C(=C/c2ccccc2)C[C@@]2(O)[C@H]3Cc4ccc(O)c5c4[C@@]2(CCN3CC2CC2)C1O5 (stereo partly specified),3.5µM*,10µM*,7.1µM*,-11,6,5.6µM*
CCOC(=O)[C@]12Cc3c(cc(OC)c(OC)c3OC)[C@H]1N(C(C)C)C(=O)c1cc(OC)ccc12,18µM*,.,14µM*,0,-7,.
CCOc1ccc(N2C(=O)/C(=C\c3cccs3)C(=O)NC2=S)cc1,32µM*,-33%,35µM*,0,1,?
CC(=O)O[C@H]1CC[C@]2(C=O)C3CC[C@]4(C)[C@@H](C5=CC(=O)OC5)CC[C@]4(O)C3CC[C@]2(O)C1 (stereo partly specified),.,-34%,.,.,.,11µM*
C[C@]12CC[C@H]3[C@@H](CC[C@]4(O)C[C@@H](O)CC[C@]34C=O)[C@@]1(O)CC[C@@H]2C1=CC(=O)OC1,0.32µM*,-65%,?,2,1,7.1µM*
CC(C)[C@H]1C(=O)N[C@H](CO)Cc2c[nH]c3cccc(c23)N1C,-1%,.,.,.,.,.
CCCCC[C@H]1CCCCC[C@@H](O)C[C@@H](O)[C@@H](O)/C=C/C(=O)O1,2%,.,i,2,9,.
COc1ccc2c3c1O[C@H]1[C@@H](O)C=C[C@H]4[C@@H](C2)N(C)CC[C@@]341,?,.,14µM*,.,.,.
COc1cccc(C(=O)CCN[C@@H](C)[C@H](O)c2ccccc2)c1,?,.,32µM*!,.,.,.
CC(Cc1ccc2c(c1)OCO2)NO (stereo unspecified),-22%[116 µM],.,i,.,.,.
Cc1ccccc1S(=O)(=O)N(C)C[C@@H]1OCc2ccccc2-c2c(n(C)c3ccccc23)C(=O)N([C@H](C)CO)C[C@@H]1C,?,-32%,?,3,-6,?
Oc1ccc2c3c1O[C@H]1[C@@H](O)C=C[C@H]4[C@@H](C2)NCC[C@@]341,53%[116 µM],.,?,.,.,.
O=[N+]([O-])c1ccc(C(c2ccc([N+](=O)[O-])cc2)c2ccc([N+](=O)[O-])cc2)cc1,32µM*,-21%,?,-22,-23,?
SMILES,ATXN2 expr inh,HepG2 tox,S2 tox,CtBP-E1A blk,Six1-Eya2 blk,TGFb SMAD3 inh
O=C(O)CCn1cc(C=C2C(=O)NC(=S)NC2=O)c(-c2cccc(Cl)c2)n1,-11%,-6%,i,0,0,-3%
CCOC(=O)[C@]12Cc3cc(C)ccc3[C@H]1N(C)C(=O)c1cc(OC)ccc12,?,.,?,-6,2,.
C#CC(O)(C=CCl)CC (stereo unspecified),5%,.,i,.,.,.
Cc1cnc(SCc2ccccn2)nc1C1CCCN(C(=O)c2cccc(-c3cccc(F)c3)c2)C1 (stereo unspecified),.,.,32µM*,.,.,.
CN1Cc2cnnn2-c2ccccc2C1C#N (stereo unspecified),-2%,-12%,?,-28,0,2%
CC(C)c1ccc2c(c1)C(N1CCNCC1)Cc1ccc(F)cc1S2 (stereo unspecified),?,-91%,?,-4,3,18µM*
N#CC1c2ccccc2-n2nncc2CN1Cc1cc(Cl)cc(Cl)c1 (stereo unspecified),4.5µM*,10µM*,3.5µM*,-7,-19,?
